Source: PubChem
sPLA2-III inh: Inhibits HGIII-sPLA2 liposome hydrolysis, primary screen; Q9NZ20; QFRET BODIPY PC-A2 liposome hydrolysis, fluorescence; inhibition, % at 12.2 µM; actives 0.56% (n = 370,000); AID 743126;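 active means inhibition above mean plus 3 SD of compounds lying within the high and low control bounds, cut at about 19% in these data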;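 further: 0% = median of test compound wells and 100% = no enzyme DMSO wells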
ADAM17 inh: inhibitors of human ADAM17; P78536; recombinant ADAM17, EDANS/DABCYL FRET peptide cleavage; inhibition, % at 6.95 µM; actives 0.83% (n = 370,000);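 active means inhibition above the mean of compounds lying between control limits plus 3 SD, set per campaign, cut at about 8.5% in these data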;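 further: 0% = DMSO-only wells as the low control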
Target sequence (P78536 215-824 limits assumed): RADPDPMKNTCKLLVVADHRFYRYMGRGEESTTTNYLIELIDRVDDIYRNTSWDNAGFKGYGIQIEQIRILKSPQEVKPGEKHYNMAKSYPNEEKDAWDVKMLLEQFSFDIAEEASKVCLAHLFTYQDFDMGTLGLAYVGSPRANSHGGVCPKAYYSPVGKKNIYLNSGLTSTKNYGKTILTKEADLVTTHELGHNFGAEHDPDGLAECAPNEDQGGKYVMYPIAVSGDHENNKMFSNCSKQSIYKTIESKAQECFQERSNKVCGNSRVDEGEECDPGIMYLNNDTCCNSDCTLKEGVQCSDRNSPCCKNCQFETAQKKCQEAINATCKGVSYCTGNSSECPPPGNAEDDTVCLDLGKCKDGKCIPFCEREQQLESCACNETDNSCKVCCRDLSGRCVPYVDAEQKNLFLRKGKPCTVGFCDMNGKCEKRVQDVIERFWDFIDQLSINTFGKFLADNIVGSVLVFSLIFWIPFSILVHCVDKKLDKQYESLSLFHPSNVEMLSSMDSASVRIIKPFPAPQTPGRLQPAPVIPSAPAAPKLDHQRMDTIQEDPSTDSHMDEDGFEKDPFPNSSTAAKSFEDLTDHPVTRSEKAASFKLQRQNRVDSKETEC
FAS TE block: FAS thioesterase (human) inhibition. P49327. recombinant FAS-TE, OMFH fluorogenic substrate, fluorescence endpoint. inhibition, % at 15 µM. actives 0.67% (n = 360,000);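 active means compounds whose normalised, plate-corrected inhibition of enzyme fluorescence in the single-dose primary screen is 50% or more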;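 further: 0% = DMSO with enzyme and 100% = substrate without enzyme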
GRIN3A LBD mod: modulates the human NR3A ligand-binding domain; NR3A LBD differential scanning fluorimetry, Tm shift; 0% = protein alone, 100% = glycine-bound protein; Tm shift relative to glycine control, % at 25 µM; actives 2.5% (n = 340,000); AID 1259313;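 active means melting temperature shift of at least 10% of the positive control shift, at one fixed dose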
ADAM10 inh: inhibits human ADAM10 | recombinant ADAM10, EDANS/DABCYL FRET peptide cleavage, 3 h | O14672 | inhibition, % at 7 µM | AID 720582 | actives 0.62% (n = 370,000);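 active means inhibition above a per-campaign cutoff equal to the mean of compounds falling between control-based bounds plus 3 SD, cut at about 20% in these data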;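 further: 0% = DMSO wells while the 100% control is not disclosed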
ADAM10 ctr: counter-screen for ADAM17 exosite inhibitors: inhibitors of human ADAM10. shares compounds with ADAM17 inh. recombinant ADAM10, EDANS/DABCYL FRET peptide cleavage, 3 h. inhibition, % at 6.95 µM. actives 47% (n = 2,900);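 active means mean inhibition over the triplicate runs exceeds the activity threshold set in the earlier primary screen, cut at about 20% in these data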;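 further: 0% = DMSO wells and 100% = marimastat wells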
ADAM17 confirm: human ADAM17 inhibition, confirmation; shares compounds with ADAM17 inh; recombinant ADAM17, EDANS/DABCYL QFRET peptide cleavage; inhibition, % at 6.95 µM; actives 65% (n = 2,900); AID 743257;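 active means mean inhibition across replicates above the hit cutoff set in the primary screen, cut at about 8.5% in these data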;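 further: 0% = DMSO wells and 100% = marimastat wells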
Active calls of the source: *; x = no result given. Compounds with a hit are over-represented: about 4.3% of the library has one in this group of screens.

SMILES | sPLA2-III inh | ADAM17 inh | FAS TE block | GRIN3A LBD mod | ADAM10 inh | ADAM10 ctr | ADAM17 confirm
Nc1[nH]c(C(=O)c2ccc(Br)cc2)c(-c2ccc(Br)cc2)c1C(=O)NCCc1c[nH]c2ccccc12 | -22 | 0 | 6 | x | -5 | x | x
C=CCn1c(SCc2c(Cl)cccc2Cl)nnc1-c1cccc(C)c1 | -6 | 4 | x | x | 3 | x | x
O=C(CSc1nc2cc(Cl)ccc2s1)c1cc2ccccc2o1 | 14 | 12* | 21 | -3 | 17 | 5 | 5
CCn1c(-c2ccccc2Cl)nn(CC(=O)Nc2cc(Cl)ccc2Cl)c1=S | -8 | 12* | 3 | -1 | 7 | 5 | 5
CCN1C(=O)C(CC(=O)Nc2ccc(Br)cc2)N(CCCc2ccccc2)C1=S (configuration not stated) | -8 | 9.0* | 45 | 16* | 18 | 35* | 20*
CS(=O)(=O)c1ccc2nc(NC(=O)c3cccc([N+](=O)[O-])c3)sc2c1 | 6 | -3 | 2 | 7 | -10 | x | x
Cc1onc(-c2ccccc2)c1C(=O)Nc1sc2c(c1C#N)CCC2 | -4 | -1 | 12 | 2 | -3 | x | x
CC1(C(=O)Nc2cccc(C(F)(F)F)c2)Cc2c(-c3ccc4c(c3)OCO4)ccnc2O1 (configuration not stated) | -11 | 4 | 23 | x | 6 | x | x
CC(C)=CCc1c2c(c3occ(-c4ccc(O)cc4)c(=O)c3c1O)C=CC(C)(C)O2 | 0 | 9.5* | 29 | 25* | 19 | 21* | 15*
CC1(C)C([N+](=O)[O-])C(c2ccccc2O)NC(c2ccccc2O)C1[N+](=O)[O-] (configuration not stated) | -31 | 9.3* | 21 | -5 | 5 | 23* | 15*
Cc1nc(NC(=O)CSc2nc3ccccc3s2)sc1C(=O)N(C)C | -30 | 10* | -6 | -3 | 2 | 10 | 7
Cc1ccc(OCCC(=O)OCC(=O)NC(=O)NC2CCCCC2)cc1 | -11 | 9.0* | 4 | 1 | -11 | 30* | 14*
COc1ccc(C(C(=O)N(C)C2CCCC2)N(Cc2ccc(F)cc2)C(=O)c2sccc2Cl)cc1OC (configuration not stated) | -2 | 0 | x | x | 2 | x | x
O=C1CC(c2ccco2)CC(O)=C1C=Nc1cc(Cl)ccc1O (configuration not stated) | 10 | 11* | 25 | 2 | 18 | -30 | -6
C[C@H](O)[C@@H]1CN2CCc3c([nH]c4c(-c5ccccc5)cccc34)[C@@H]2C[C@@H]1N(C)C(=S)NCCc1ccccc1 | 1 | -30 | x | x | -121 | x | x
CCCCn1c(N)c(N(CCOC)C(=O)c2cc(S(=O)(=O)N3CCOCC3)ccc2F)c(=O)[nH]c1=O | 5 | -1 | -5 | 1 | 1 | x | x
COc1cc(F)ccc1-c1csc(C(C)(O)c2ccccc2)n1 (configuration not stated) | -27 | 10* | 16 | x | 18 | 24* | 11*
C[C@@H]1COc2cccc(NC3CC3)c2S(=O)(=O)N1 | -1 | -5 | x | x | -14 | x | x
COc1ccc(S[C@@H](CCN2CC[C@H](C)CCC2=O)c2ccccc2)cc1 | -9 | 14* | 29 | -3 | 15 | 16 | 11*
O=C(Nc1ccc(-c2csc(Nc3ccc(Cl)cc3)n2)cc1)c1ccccc1 | 14 | -4 | 15 | -1 | 0 | x | x
O=C(Nc1nnc([C@@H]2C[C@H](O)[C@@H](CO)O2)s1)Nc1ccc(F)cc1F | -4 | 10* | -8 | x | 5 | 2 | 2
Cc1ccc(CN(CC(=O)N/N=C/c2ccccc2[N+](=O)[O-])S(=O)(=O)c2ccc(C)cc2)cc1 | -15 | 9.1* | 23 | -19 | 13 | 33* | 14*
CCCCCCCn1ccc(=N)cc1 | 4 | 1 | -6 | -7 | -1 | x | x
COc1ccc(NC(=O)C(CCCCNC(=O)OC(C)(C)C)NC2(C(=O)NCCc3c[nH]c4ccccc34)CCCCC2)cc1 (configuration not stated) | -96 | 7 | x | x | 15 | x | x
Cc1ccccc1NC(=O)c1cc(C(=O)c2cc(Cl)ccc2O)cn(-c2ccccc2C)c1=O | -26 | 9.7* | 32 | 14* | 15 | 5 | 8
SMILES | sPLA2-III inh | ADAM17 inh | FAS TE block | GRIN3A LBD mod | ADAM10 inh | ADAM10 ctr | ADAM17 confirm
CCCCOP(=O)(OCCCC)C(O)c1ccc(Br)cc1 (configuration not stated) | 5 | 11* | 4 | -5 | 11 | -6 | 0
O=C(Nc1cccc(S(=O)(=O)NCc2ccco2)c1)c1cc(-c2ccccc2)nc2ccccc12 | -20 | 10* | 35 | 7 | 16 | 31* | 17*
CCCCn1c(C)nc2c(=O)n(C)c(=O)[nH]c21 | 0 | -2 | -8 | 2 | -2 | x | x
COP(=O)(OC)C(Cc1ccccc1)NC(=O)CNC(=O)OCc1ccccc1 (configuration not stated) | -1 | -3 | x | x | 1 | x | x
O=C(COC(=O)CNS(=O)(=O)c1cccc(Br)c1)Nc1ccccc1Sc1ccccc1 | -24 | 9.9* | -7 | 1 | 15 | 27* | 15*
Cc1cc(C2(c3ccc(O)c(C)c3)OC(=O)c3ccccc32)ccc1O | -38 | 11* | 5 | -7 | 9 | 18 | 11*
CC(C)Oc1cccc(-c2n[nH]c(=S)n2N=Cc2cccc([N+](=O)[O-])c2)c1 | 7 | 0 | x | x | -2 | x | x
CCN1C(=O)c2cccc3c(NS(=O)(=O)c4ccc(NC(C)=O)cc4)ccc1c23 | -9 | -2 | -4 | -7 | -9 | x | x
COc1ccc(CCNc2oc(COc3ccc(Br)cc3)nc2C#N)cc1OC | -30 | 10* | 19 | -2 | 18 | 34* | 19*
COc1cccc(NC(=O)c2ccccc2-c2nc(-c3cccc(C)c3)no2)c1 | -23 | 9.6* | 28 | -9 | 25* | 26* | 15*
C=CCOC/C=C/C#CCN(Cc1ccc(OC)cc1OC)C(=O)Nc1ccccc1 | -3 | 5 | x | x | 9 | x | x
CCOC(=O)C1=CN(Cc2cccc(F)c2)S(=O)(=O)NC1c1ccc2ccccc2c1 (configuration not stated) | -39 | 9.8* | 23 | 8 | 20 | 15 | 11*
Cc1cccc(NS(=O)(=O)c2cccc3nsnc23)c1 | -8 | 3 | -9 | 0 | 12 | x | x
Cc1ccccc1C(=O)N(C)[C@H]1C[C@H]2c3[nH]c4c(-c5ccc6c(c5)OCO6)cccc4c3CCN2C[C@H]1[C@H](C)O | -8 | 2 | x | x | 9 | x | x
O=S(=O)(Nc1nnc(C2CCCCC2)s1)c1ccc(F)cc1 | -31 | 0 | 0 | 3 | -1 | x | x
